From PubChem BioAssay AID2158 (National Center for Advancing Translational Sciences (NCATS), 2009) come the findings set out here.

Results filed as inconclusive are left out. Unmarked numbers belong to inactive results. Calls of active or inactive are those of the source. Calls follow the shape of the dose curve; as a rule, active = well fitted inhibition curve with a large enough effect; inconclusive = small, poorly fitted or top-dose-only effect; inactive = no such curve, though single readings can be large or run the other way.
Potency is read from the fitted curve at half-maximal effect.

Sequence of Cruzipain (Trypanosoma cruzi) (P25779 123-467 limits assumed): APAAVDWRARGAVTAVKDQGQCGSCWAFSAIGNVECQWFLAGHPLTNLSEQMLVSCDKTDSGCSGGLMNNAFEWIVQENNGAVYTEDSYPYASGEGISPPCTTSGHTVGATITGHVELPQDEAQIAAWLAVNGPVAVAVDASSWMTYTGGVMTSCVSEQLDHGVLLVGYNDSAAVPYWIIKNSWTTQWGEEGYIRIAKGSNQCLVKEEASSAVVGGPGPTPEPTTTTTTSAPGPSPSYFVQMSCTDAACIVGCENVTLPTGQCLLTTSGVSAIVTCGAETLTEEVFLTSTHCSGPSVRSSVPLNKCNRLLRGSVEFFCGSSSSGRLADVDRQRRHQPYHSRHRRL

This test addresses Cruzipain (Trypanosoma cruzi) (UniProt P25779). Kind of test: Confirmation qHTS Assay for Inhibitors of Cruzain. Also: nearly all actives have a fitted effect of over 40% in size.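 As to activity change, negative = inhibition: plate controls were uninhibited enzyme control for no effect and buffer wells lacking enzyme for full effect.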 Conditions: purified cruzain, Z-FR-AMC fluorescence, 0.01% Triton. An outline of the steps: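 Purified cruzain, 1.5 nM, pre-incubated 15 min at room temperature with compound in 100 mM sodium acetate pH 5.5, 5 mM DTT, 0.01% Triton X-100. Then 2 uM Z-FR-AMC added; AMC fluorescence (ex 360/em 450 nm) increase over 60 s gave reaction progress.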
In general terms: Quantitative high-throughput screening tests each substance at several concentrations.
As to `N#Cc1nc(N(c2ccccc2)c2ccccc2)nc(-n2cccc2)n1`, the Potency is 2.51 µM (active).
Same read-out and setting: then `CCc1ccc(C(=O)COC(=O)CNC(=O)C2CCCCC2)cc1`, with 7.08 µM (active); and `CCOc1nc(C#N)nc(N2CCOCC2)n1`, with 5.01 µM (active); and `CNc1oc(/C=C/c2cc(OC)c(OC)c(OC)c2)nc1C#N`, with 15.8 µM (active).
On the same count and under the same terms, then `Cc1ccc(OCCCCn2c(CCNC(=O)C3CCCCC3)nc3ccccc32)cc1`, with 1.12 µM (active).
With `O=C(NC(=S)Nc1cccc(Cl)c1N1CCCC1)c1ccc(-c2cccc([N+](=O)[O-])c2)o1`, the activity change, negative = inhibition is -8.07%.
Consider `COc1ccccc1OCCCn1c(CCNC(=O)C2CCCCC2)nc2ccccc21`, for which the Potency was 0.708 µM (active).
Still for that read-out and setting: the value for `COc1nc(C#N)nc(N2CCCCC2)n1` was 2.82 µM (active).
With `CC(=O)c1nnn(-c2nc(C#N)nc(N3CCOCC3)n2)c1C`, the activity change, negative = inhibition was 4.76%.
